Values without a mark were called inactive.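 How the source made its calls: active = AUC reduced over 20% with Padj below 0.05 in at least 2 of 3 replicates; inactive = otherwise.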
How the values were obtained:
Test in all cases: growth AUC relative to DMSO control (median of replicates) (fraction); higher = more growth (less inhibition), active = hit call of the paper
Conditions in all cases: 20 µM; 24 h
Akkermansia muciniphila = tested on: Akkermansia muciniphila
Method in brief: (§1)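 In round-bottom 96-well plates sealed with pierced gas-permeable seals, gut bacterial monocultures in mGAM were grown anaerobically at 37 °C from OD600 0.05 with 20 µM compound (1% DMSO). OD600 readings were taken hourly for 24 h, and the minimum OD was set to 0. Area under the growth curve was then normalised to the plate median of solvent-only wells, or to row and column medians on the industrial chemical plate. The value given is the median of three biological replicates grown on separate days.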

Bacteroides caccae = tested on: Bacteroides caccae
Method in brief: as §1

Bacteroides clarus = tested on: Bacteroides clarus
Method in brief: as §1

Bacteroides dorei = tested on: Bacteroides dorei
Method in brief: as §1

Bacteroides stercoris = tested on: Bacteroides stercoris
Method in brief: as §1

[1] = tested on: Bacteroides thetaiotaomicron
Method in brief: as §1

Bacteroides uniformis = tested on: Bacteroides uniformis
Method in brief: as §1

[2] = tested on: Bifidobacterium longum subsp. longum
Method in brief: as §1

Clostridium difficile = tested on: Clostridium difficile
Method in brief: as §1

Collinsella aerofaciens = tested on: Collinsella aerofaciens
Method in brief: as §1

Coprococcus comes = tested on: Coprococcus comes
Method in brief: as §1

Escherichia coli ED1a = tested on: Escherichia coli ED1a
Method in brief: as §1

Escherichia coli IAI1 = tested on: Escherichia coli IAI1
Method in brief: as §1

Eubacterium rectale = tested on: Eubacterium rectale
Method in brief: as §1

[3] = tested on: Fusobacterium nucleatum subsp. animalis
Method in brief: as §1

Lactobacillus gasseri = tested on: Lactobacillus gasseri
Method in brief: as §1

Lactobacillus paracasei = tested on: Lactobacillus paracasei
Method in brief: as §1

Odoribacter splanchnicus = tested on: Odoribacter splanchnicus
Method in brief: as §1

[4] = tested on: Parabacteroides distasonis
Method in brief: as §1

Parabacteroides merdae = tested on: Parabacteroides merdae
Method in brief: as §1

| SMILES | growth AUC (Akkermansia muciniphila) | growth AUC (Bacteroides caccae) | growth AUC (Bacteroides clarus) | growth AUC (Bacteroides dorei) | growth AUC (Bacteroides stercoris) | growth AUC [1] | growth AUC (Bacteroides uniformis) | growth AUC [2] | growth AUC (Clostridium difficile) | growth AUC (Collinsella aerofaciens) | growth AUC (Coprococcus comes) | growth AUC (Escherichia coli ED1a) | growth AUC (Escherichia coli IAI1) | growth AUC (Eubacterium rectale) | growth AUC [3] | growth AUC (Lactobacillus gasseri) | growth AUC (Lactobacillus paracasei) | growth AUC (Odoribacter splanchnicus) | growth AUC [4] | growth AUC (Parabacteroides merdae) |
| --- | --- | --- | --- | --- | --- | --- | --- | --- | --- | --- | --- | --- | --- | --- | --- | --- | --- | --- | --- | --- |
| CC(C)N(Cc1ccccc1)C(=O)C(C)(C)C | 1.11 | 0.928 | 0.976 | 0.936 | 0.958 | 0.98 | 0.999 | 1.04 | 0.937 | 0.92 | 0.988 | 0.966 | 0.971 | 1.03 | 0.969 | 0.814 | 0.934 | 1.07 | 0.989 | 0.948 |
| CCC(C)[C@H]1O[C@]2(C=C[C@@H]1C)C[C@@H]1C[C@@H](C/C=C(\C)[C@@H](O[C@H]3C[C@H](OC)[C@@H](O[C@H]4C[C@H](OC)[C@@H](O)[C@H](C)O4)[C@H](C)O3)[C@@H](C)/C=C/C=C3\CO[C@@H]4[C@H](O)C(C)=C[C@@H](C(=O)O1)[C@]34O)O2.CO[C@H]1C[C@H](O[C@H]2[C@H](C)O[C@@H](O[C@@H]3/C(C)=C/C[C@@H]4C[C@@H](C[C@]5(C=C[C@H](C)[C@@H](C(C)C)O5)O4)OC(=O)[C@@H]4C=C(C)[C@@H](O)[C@H]5OC/C(=C\C=C\[C@@H]3C)[C@]54O)C[C@@H]2OC)O[C@@H](C)[C@@H]1O (stereo not given in full) | 1.22 | 0.965 | 1.07 | 0.965 | 0.915 | 1.01 | 1.01 | 0.919 | 0.952 | 0.996 | 0.99 | 1.02 | 1.01 | 1.01 | 1.15 | 0.808 | 0.899 | 1.07 | 0.536 (active) | 1.05 |
| C[Si](Cn1cncn1)(c1ccc(F)cc1)c1ccc(F)cc1 | 0.895 | 0.891 | 0.907 | 0.854 | 0.952 | 0.895 | 0.913 | 0.923 | 1 | 0.931 | 0.412 (active) | 0.982 | 0.946 | 0.504 (active) | 0.9 | 1.04 | 0.925 | 0.925 | 0.915 | 0.964 |
| CCOP(=S)(OCC)Oc1ccc(Cl)cc1Cl | 0.962 | 1.03 | 0.963 | 1.02 | 1.04 | 0.979 | 0.987 | 1.04 | 1.02 | 1.04 | 1.03 | 1.01 | 1.02 | 0.953 | 1.03 | 1 | 1.07 | 1.02 | 1.05 | 0.997 |
| O.[Br-].[Br-].c1cc[n+]2c(c1)-c1cccc[n+]1CC2 | 0.784 | 0.612 (active) | 0.992 | 0.996 | 1.01 | 1.01 | 0.984 | 1.02 | 0.912 | 0.995 | 0.988 | 1.03 | 0.95 | 1.21 | 0.996 | 1.11 | 1.01 | 0.937 | 0.781 (active) | 0.967 |
| COP(=S)(Oc1cc(Cl)c(Br)cc1Cl)c1ccccc1 (stereo not given) | 0.925 | 0.949 | 0.928 | 1.02 | 1.44 | 0.98 | 0.993 | 1.02 | 1.03 | 0.976 | 1.02 | 1.01 | 0.992 | 0.893 | 1.03 | 0.852 | 0.982 | 1.03 | 0.957 | 1.01 |
| CC(=NCc1ccc(Cl)nc1)NC#N | 1.01 | 1.02 | 1.05 | 1.04 | 1.1 | 0.99 | 1.03 | 1.02 | 1.03 | 1.02 | 1 | 1.02 | 1.03 | 1 | 1.09 | 0.997 | 1.03 | 1.04 | 0.999 | 0.968 |
| CNC(=O)O/N=C/C(C)(C)S(C)(=O)=O | 0.927 | 0.994 | 0.962 | 1.02 | 0.973 | 1 | 1.01 | 1.05 | 0.966 | 1.01 | 0.98 | 1.03 | 1.03 | 0.939 | 0.97 | 1.05 | 1 | 0.964 | 1.04 | 0.977 |
| COC(=O)c1cc(Oc2ccc(Cl)cc2Cl)ccc1[N+](=O)[O-] | 1.02 | 0.953 | 0.793 (active) | 0.973 | 0.436 (active) | 0.968 | 0.814 | 1.02 | 0.905 | 0.901 | 0.993 | 0.985 | 0.982 | 1.11 | 0.975 | 0.933 | 0.928 | 0.934 | 0.449 (active) | 0.958 |
| COP(=S)(OC)Oc1c(Cl)cc(C)cc1Cl | 0.999 | 0.966 | 0.993 | 0.964 | 0.958 | 1.01 | 0.97 | 0.98 | 0.985 | 0.975 | 0.99 | 0.983 | 0.99 | 1 | 0.971 | 0.925 | 1.06 | 0.97 | 0.96 | 0.998 |
| c1ccc2c(c1)-c1cccc3cccc-2c13 | 0.967 | 0.969 | 0.997 | 0.999 | 0.98 | 0.963 | 0.996 | 0.857 | 1.02 | 0.93 | 0.92 | 0.941 | 1 | 0.91 | 0.954 | 1.03 | 0.98 | 1 | 0.938 | 0.935 |
| CCOP(=S)(OCC)Oc1cc(Cl)c(Br)cc1Cl | 0.917 | 0.936 | 0.94 | 1.02 | 0.953 | 0.979 | 0.966 | 0.954 | 0.977 | 0.98 | 0.976 | 1.02 | 0.992 | 1.05 | 1.08 | 0.868 | 1 | 0.968 | 0.891 | 0.962 |
| CCc1cccc(C)c1N(C(=O)CCl)C(C)COC (stereo not given) | 1.03 | 0.884 | 1.01 | 0.995 | 1.26 | 1 | 0.935 | 1.07 | 0.979 | 1.02 | 1.03 | 1.02 | 0.983 | 1.02 | 1.1 | 1.04 | 1.02 | 0.972 | 1.03 | 0.991 |
| OC(c1ccc(Cl)cc1)(c1ccc(Cl)cc1)C(Cl)(Cl)Cl | 1.07 | 0.962 | 0.409 (active) | 0.954 | 0.0157 (active) | 0.379 (active) | 0.0202 (active) | 0.973 | 1.03 | 0.973 | 1.01 | 0.998 | 1.03 | 0.805 | 0.977 | 0.162 (active) | 1.01 | 0.687 (active) | 0.0387 (active) | 0.777 (active) |
| Cc1occc1C(=O)Nc1ccccc1 | 0.899 | 1 | 0.958 | 1.04 | 0.952 | 1.02 | 1 | 1.02 | 1.05 | 0.959 | 0.977 | 0.966 | 0.953 | 1.16 | 0.933 | 0.973 | 0.925 | 0.985 | 0.971 | 0.998 |
| OC(c1ccc(Cl)cc1)(c1cncnc1)c1ccccc1Cl (stereo not given) | 0.992 | 0.89 | 0.887 | 0.893 | 0.686 | 0.503 (active) | 0.632 (active) | 0.921 | 1.01 | 0.984 | 0.987 | 0.991 | 0.973 | 1.14 | 1.01 | 0.922 | 1.12 | 0.611 | 0.886 | 0.299 (active) |

From the supplement of paper PMC12669032
